The target of experiment [1] is Arylsulfatase A (Homo sapiens) (UniProt P15289). Kind of experiment: qHTS screen for enhancers of Arylsulfatase A (ASA1): LOPAC Validation Assay (AID 720538). The essentials:
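SV40-transformed fibroblasts from an MLD patient (ASA-I179S) were treated with compound for 48 h at 37 C. They were then lysed with 0.5 mM pNCS substrate (final) for 14 h at room temperature and stopped with NaOH; signal read by fluorescence (Ex 525/Em 598 nm), with increase denoting enhanced activity.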
(In general: In qHTS, concentration-response curves come from the screen itself.)

The nature of experiment [2]: qHTS for compounds that reverse cellular toxicity of Amyloid beta (A-beta) peptide in yeast: LOPAC Validation Assay (AID 720559).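 Note: plate controls were DMSO for no effect and equimolar ferric chloride plus clioquinol rescue for full effect.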 The method in brief:
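Yeast expressing toxic A-beta grown with pinned compounds at 30 C for 48 hr. Growth measured as absorbance at 600 nm; data normalized to DMSO and to an equimolar FeCl3/clioquinol mixture as positive control.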

Experiment [3] is described as follows: qHTS for Activators of Parkin Expression: LOPAC Validation Assay (NLuc Reporter) (AID 720572;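 note: 0% = DMSO and 100% = positive control compound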). The method in brief: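 Cells harboring the Parkin-promoter coincidence reporter were treated for 24 h at seven concentrations. NLuc output was measured sequentially after the FLuc channel and scaled between DMSO and positive control values.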
The target of experiment [4] is T1, Hexokinase-4 (Homo sapiens) + Glucokinase regulatory protein (Homo sapiens) (UniProt P35557+Q14397). Kind of experiment: qHTS assay for inhibitors of recombinant human GCK-GKRP interaction: Diaphorase-coupled assay (AID 743205). Note: potency is the fitted concentration of half-maximal effect. The method in brief: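 Compounds pre-incubated 20 min with substrate, then 10 nM GST-GCK with 10 nM FLAG-GKRP added. GCK activity coupled via G6PDH and diaphorase to resorufin (5 mM glucose, 0.4 mM ATP, 0.15 mM NADP+, pH 7.6), read kinetically over 30 minutes at Ex 525/Em 590 nm.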

In experiment [5] the target is T1, Hexokinase-4 (Homo sapiens) + Glucokinase regulatory protein (Homo sapiens). As to the kind of experiment: qHTS assay for inhibitors of recombinant human GCK-GKRP interaction: ADP-Glo assay (AID 743206). Note: potency is the fitted concentration of half-maximal effect. The method in brief: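 Pin-transferred compounds meet a 15 nM GST-GCK/15 nM FLAG-GKRP/2 uM S6P mix (dispense concentrations). ATP is then added to 0.4 mM final with 5 mM glucose, and the reaction runs 60 min at room temperature. ADP is quantified luminescently.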

For experiment [6] the target is unchanged. As to the kind of experiment: qHTS assay for inhibitors of recombinant human GCK-GKRP interaction: HTRF assay (AID 743207). Note: potency is the fitted concentration of half-maximal effect. The method in brief: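 HTRF binding of 5 nM GST-GCK and 5 nM FLAG-GKRP with 2 uM S6P in pH 7.1 Hepes buffer (MgCl2, KCl, DTT, Tween 20, BSA). Anti-FLAG XL665 and anti-GST donor added, 60 min at room temperature; 665/615 nm read, normalized to with- and without-GCK controls.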

Experiment [7] is described as follows: qHTS Assay for Identifying Gametocytocidal Compounds (AID 743244).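 For max response: % is set by controls: 0 for no effect and ±100 for the full control effect; actives lower the fluorescent signal which means gametocytes are killed.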 Note: potency is the fitted concentration of half-maximal effect. To be noted: P. falciparum 3D7 stage III-V gametocytes, alamarBlue, 72 h; max response: stronger effect = lower value. The essentials:
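Fluorescence at Ex 525/Em 598 nm, recorded 24 h after alamarBlue addition, reports residual metabolic activity of 3D7 gametocytes (stages III–V) following 72 h compound exposure at 37 °C, 5% CO2.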

The nature of experiment [8]: qHTS profiling of the MIPE4 collection as inhibitors of Plasmodium falciparum (3D7) proliferation (AID 743344; call rule not given here;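 note: scaled between DMSO vehicle wells and 0.29 µM artemisinin as full inhibition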). The following applies: P. falciparum 3D7 in erythrocytes, SYBR Green DNA fluorescence, 72 h; at 28.5 µM (top of the series) unless noted. The essentials: (§1)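 Parasite DNA was quantified by SYBR Green I fluorescence (ex 485, em 535 nm) after overnight lysis in saponin/Triton buffer at room temperature. Cultures at 0.3% parasitemia and 2.5% hematocrit were first exposed to compound for 72 h at 37 C; signals were normalised to artemisinin (0.29 uM) and vehicle wells.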

Experiment [9] in a line: qHTS profiling of the MIPE4 collection as inhibitors of Plasmodium falciparum (DD2) proliferation (AID 743345; call rule not given here). To be noted: P. falciparum Dd2 in erythrocytes, SYBR Green DNA, 72 h; at 28.5 µM (top of the series) unless noted. The method in brief:
as §1

A short description of experiment [10]: qHTS profiling of the MIPE4 collection as inhibitors of Plasmodium falciparum (DD2) proliferation (Rep 2) (AID 743346; call rule not given here). To be noted: P. falciparum Dd2 in erythrocytes, SYBR Green DNA, 72 h; at 28.5 µM (top of the series) unless noted. The essentials: as §1
Experiment [11] is described as follows: qHTS for Activators of Parkin Expression: LOPAC Validation Assay (FLuc Reporter) (AID 720573; note: potency is the fitted concentration of half-maximal effect). The method in brief:
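Neuronal cell line stably expressing FLuc/NLuc coincidence reporter under the Parkin promoter, 1,500 cells/well, dosed 24 h after seeding in 7-point series for 24 h at 37 C. FLuc luminescence read; normalized to DMSO and positive control (100%).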

Experiment [12] can be described thus: qHTS for small molecule inhibitors of Yes1 kinase: Counter Assay (AID 686950).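 Note: no kinase present so only ADP-Glo detection of a fixed ADP amount is tested; luminescence from ADP-Glo reporting ADP in a fixed ATP and ADP mixture; 0% = DMSO wells with ATP plus ADP and -100% = ATP-only wells without ADP.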 The method in brief:
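Measuring interference with ADP-Glo, the assay ran 60 min at room temperature on an ATP/ADP mix lacking enzyme. Values were normalized to ATP-plus-ADP (maximum) and ATP-only (minimum) DMSO controls.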

The nature of experiment [13]: qHTS profiling for inhibitors of Plasmodium falciparum (3D7) proliferation (AID 743322).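 Note: infected erythrocytes exposed to compound for 72 h before lysis; 100% = DMSO vehicle wells and 0% = 0.29 µM artemisinin.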 The following applies: P. falciparum 3D7 proliferation, at 28.7 µM (top of the series). The method in brief:
as §1

A short description of experiment [14]: qHTS profiling for inhibitors of Plasmodium falciparum (DD2) proliferation (AID 743323; call rule not given here). The following applies: at 28.7 µM (top of the series), lower = more inhibition. The essentials: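 P. falciparum Dd2-infected erythrocytes (0.3% parasitemia, 2.5% hematocrit) exposed 72 h at 37 C, 5% CO2. Lysis with SYBR Green, overnight at room temperature, fluorescence 485/535 nm; normalized to 0.29 uM artemisinin and DMSO.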

The nature of experiment [15]: qHTS profiling for inhibitors of Plasmodium falciparum (HB3) proliferation (AID 743324).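 Note: 100% = DMSO vehicle wells and 0% = artemisinin-treated control wells.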 To be noted: Plasmodium falciparum HB3 blood-stage proliferation; at 28.7 µM (top of the series). The essentials: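 SYBR Green fluorescence (485 ex/535 em) of lysed cultures, incubated overnight at room temperature in the dark, quantifies parasite DNA. Infected erythrocytes at 0.3% parasitemia and 2.5% hematocrit were exposed 72 h; values normalized to DMSO and 0.29 uM artemisinin controls.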

Experiment [16] is described as follows: qHTS assay for small molecule agonists of the antioxidant response element (ARE) signaling pathway measured by Nrf2-dependant transcriptional activity (AID 720636; active = well fitted curve in the direction sought with a large enough effect in the repeat runs; an effect the other way counts as inactive or inconclusive;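 note: HepG2 cells with an ARE-driven luciferase reporter; % of control where 0% means no effect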). The essentials: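 Nrf2-dependent transcription is measured in ARE-luc HepG2 cells: compound is applied for 16 hr at 37 C after a 6 hr attachment period, and luciferase activity is quantified by luminescence using ONE-Glo.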

Experiment [17] can be described thus: qHTS assay for small molecule antagonists of the retinoid-related orphan receptor gamma (ROR-gamma) signaling pathway - cell viability counter screen (AID 720652; active = well fitted curve in the direction sought with a large enough effect in the repeat runs; an effect the other way counts as inactive or inconclusive;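 note: CHO reporter cells with doxycycline-induced ROR-gamma expression; compound exposure lasted 16 hr before ATP read; % is set by controls: 0 for no effect and ±100 for the full control effect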). The essentials:
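Steps: seed CHO cells bearing TET-inducible ROR and ROR response element-luciferase; rest 5 hr at 37 C; add compound, then doxycycline; incubate 16 hr; add CellTiter-Glo and read luminescence as ATP-based viability.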

Experiment [18] in a line: qHTS assay for small molecule agonists of the antioxidant response element (ARE) signaling pathway measured by Nrf2-dependant transcriptional activity - cell viability counter screen (AID 720653; active = well fitted curve in the direction sought with a large enough effect in the repeat runs; an effect the other way counts as inactive or inconclusive; note: % is set by controls: 0 for no effect and ±100 for the full control effect). To be noted: ARE-bla HepG2 viability, CellTiter-Glo ATP luminescence, 16 h; max response: stronger effect = lower value. The essentials: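 ARE-bla HepG2 cells (2,000/well) rested 5 hrs at 37C/5% CO2, then exposed to compounds in DMSO for 16 hrs. Viability was read in the same wells as intracellular ATP by luminescence, 30 min at room temperature after reagent addition.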

Experiment [19] can be described thus: qHTS assay for cell viability of HEK293 cells (AID 743288). Note: % is set by controls: 0 for no effect and ±100 for the full control effect; nearly all actives have a fitted effect of over 50% in size. To be noted: ATP luminescence (CellTiter-Glo), 18 h; max response: stronger effect = lower value. The method in brief: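 Steps: plate 2,000 parental HEK293 cells per well; incubate ≥5 h, 37 C; add compounds in DMSO; incubate 18 h, 37 C; add CellTiter-Glo; wait 30 min at room temperature; read luminescence.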

The nature of experiment [20]: qHTS assay for cell viability of the p53RE-bla HCT-116 cell line (AID 743292). Note: % is set by controls: 0 for no effect and ±100 for the full control effect; nearly all actives have a fitted effect of over 55% in size. The essentials: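 ATP-based luminescence, 16 h compound exposure at 37 C, p53RE-bla HCT-116 cells at 4,000/well.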

Structures are written as SMILES. “And” between values parts separate entries of the source, which are not always exact repeats. Identical values can stand only once. Results filed as inconclusive are left out. The source made the active and inactive calls. Unless noted, calls come from the whole dose curve; as a rule, active = well fitted curve in the direction sought with a large enough effect; inconclusive = small, poorly fitted or top-dose-only effect, or another doubt; inactive = no such curve, though single readings can be large; an effect the other way counts as inactive or inconclusive.

The record followed here is PubChem BioAssay (NCATS).

Sequence of Arylsulfatase A (Homo sapiens) (P15289 whole entry, looked up): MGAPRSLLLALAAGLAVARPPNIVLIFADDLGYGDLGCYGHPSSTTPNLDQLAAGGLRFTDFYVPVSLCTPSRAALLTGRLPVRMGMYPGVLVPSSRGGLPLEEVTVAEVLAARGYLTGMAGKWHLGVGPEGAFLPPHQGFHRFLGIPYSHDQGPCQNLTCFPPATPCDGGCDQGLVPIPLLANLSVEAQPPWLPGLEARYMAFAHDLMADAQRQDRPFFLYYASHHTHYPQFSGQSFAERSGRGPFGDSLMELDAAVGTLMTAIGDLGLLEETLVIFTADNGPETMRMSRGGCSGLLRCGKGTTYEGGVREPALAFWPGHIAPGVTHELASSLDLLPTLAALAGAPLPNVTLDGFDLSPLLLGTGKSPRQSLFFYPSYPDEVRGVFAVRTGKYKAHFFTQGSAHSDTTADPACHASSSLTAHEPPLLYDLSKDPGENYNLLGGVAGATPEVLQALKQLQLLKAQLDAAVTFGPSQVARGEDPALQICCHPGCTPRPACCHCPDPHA
T1 sequence (P35557 whole entry, looked up): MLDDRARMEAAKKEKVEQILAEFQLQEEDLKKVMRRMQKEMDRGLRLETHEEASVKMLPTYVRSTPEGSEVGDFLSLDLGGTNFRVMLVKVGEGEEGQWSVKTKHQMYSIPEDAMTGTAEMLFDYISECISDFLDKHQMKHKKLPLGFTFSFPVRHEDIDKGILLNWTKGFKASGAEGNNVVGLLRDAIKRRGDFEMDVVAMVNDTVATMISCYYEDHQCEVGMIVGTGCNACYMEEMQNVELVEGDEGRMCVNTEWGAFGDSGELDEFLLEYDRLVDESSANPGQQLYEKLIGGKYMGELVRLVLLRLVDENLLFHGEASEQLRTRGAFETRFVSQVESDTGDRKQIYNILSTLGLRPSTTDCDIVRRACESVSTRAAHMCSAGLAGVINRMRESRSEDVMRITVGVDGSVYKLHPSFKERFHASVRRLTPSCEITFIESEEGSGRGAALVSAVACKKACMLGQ
T1 sequence (Q14397 whole entry, looked up): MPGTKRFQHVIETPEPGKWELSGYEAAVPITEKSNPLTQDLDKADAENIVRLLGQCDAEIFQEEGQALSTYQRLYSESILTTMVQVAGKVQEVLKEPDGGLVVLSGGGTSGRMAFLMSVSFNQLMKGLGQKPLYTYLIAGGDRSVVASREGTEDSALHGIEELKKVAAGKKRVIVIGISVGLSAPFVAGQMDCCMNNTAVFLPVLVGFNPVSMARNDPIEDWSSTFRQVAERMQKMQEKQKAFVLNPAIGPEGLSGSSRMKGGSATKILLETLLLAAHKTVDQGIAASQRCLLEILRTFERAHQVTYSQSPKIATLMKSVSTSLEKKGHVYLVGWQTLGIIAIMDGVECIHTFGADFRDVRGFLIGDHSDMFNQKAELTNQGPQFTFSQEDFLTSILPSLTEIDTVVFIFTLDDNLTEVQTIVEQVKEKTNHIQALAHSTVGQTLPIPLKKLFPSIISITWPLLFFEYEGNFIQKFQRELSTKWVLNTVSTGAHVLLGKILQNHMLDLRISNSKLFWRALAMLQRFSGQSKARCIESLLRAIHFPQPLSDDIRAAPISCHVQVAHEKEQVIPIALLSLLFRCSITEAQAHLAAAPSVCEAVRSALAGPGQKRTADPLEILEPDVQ

Regarding `Cc1cc(C(C)(C)C)c(O)c(C)c1CC1=NCCN1`, the Potency result in experiment [1], in [4], in experiment [5] and in experiment [6] was “inactive” each time. Further, the compound was called inactive in experiment [2] and in experiment [3]. Also, the max response in [7] was -1.21% (inactive) and 27.5% (inactive). In experiment [8], this compound showed a parasite growth, % of DMSO control of 80.6%. Moreover, the parasite growth remaining, % of DMSO control (lower = more inhibition) in experiment [9] was 95.8%. In addition, in experiment [10], the parasite growth, % of control (lower = inhibition) was determined as 68.6%.
Regarding `COc1cc2nc(N3CCN(C(=O)c4ccco4)CC3)nc(N)c2cc1OC`, the Potency entry in experiment [1], in [11], in experiment [4], in [5] and in experiment [6] was “inactive” throughout. Besides, the compound was classed as inactive in experiment [2] and in experiment [3]. Further, in experiment [7], the Potency is 11.2 µM (active). Besides, the parasite growth, % of DMSO control in experiment [8] turned out to be 4.68%. In experiment [9], the parasite growth remaining, % of DMSO control (lower = more inhibition) is 20.6%. Moreover, the parasite growth, % of control (lower = inhibition) in [10] is 8.89%.
For the compound `Cc1ccc(C(=O)Nc2ccc(S(=O)(=O)O)c3cc(S(=O)(=O)O)cc(S(=O)(=O)O)c23)cc1NC(=O)c1cccc(NC(=O)Nc2cccc(C(=O)Nc3cc(C(=O)Nc4ccc(S(=O)(=O)O)c5cc(S(=O)(=O)O)cc(S(=O)(=O)O)c45)ccc3C)c2)c1`, the Potency result in experiment [1] is “inactive”. Also, the call in [2] and in experiment [3] was inactive. Also, the Potency was 28.2 µM (active) in experiment [4], 5.62 µM (active) in [5] and 17.8 µM (active) in [6]. For the same compound, in experiment [7], the max response was 35.1% (inactive) and 2.76% (inactive). Moreover, the parasite growth, % of DMSO control in experiment [8] turned out to be 19.9%. Also, the parasite growth remaining, % of DMSO control (lower = more inhibition) in [9] came to 75.7%. Moreover, the parasite growth, % of control (lower = inhibition) in [10] was found to be 23.2%.
On to `O=c1c(O)c(-c2ccc(O)c(O)c2)oc2cc(O)cc(O)c12`, for which the result in experiment [12] and in [2] was inactive. The Potency result in experiment [4], in experiment [5] and in experiment [6] was “inactive” in each case. For the same compound, the remaining parasite growth % (stronger effect = lower value) in experiment [13] was 26.9% and 12.7%. Also, the activity, percent of control in experiment [14] is 8.52% and 5.2%. In addition, the remaining proliferation (% of control), lower = more inhibition in [15] was 1.74% and 5.43%. Besides, in [8], the parasite growth, % of DMSO control turned out to be 12.8%. Moreover, the parasite growth, % of control (lower = inhibition) in experiment [10] came out at 9.46%.
`CCC1(c2ccccc2)C(=O)NCNC1=O`: the Potency result in experiment [1], in [17], in experiment [4], in [5], in experiment [6] and in [20] was “inactive” throughout. Further, the compound was classed as inactive in experiment [2], in experiment [3] and in experiment [16]. Also, the max response was 3.8% (inactive) and 3.23% (inactive) in experiment [18]; 16.7% (inactive) and 25% (inactive) in [7]; -2.05% (inactive) and -6.21% (inactive) in experiment [19]. In experiment [8], this compound had a parasite growth, % of DMSO control of 109%. Also, the parasite growth remaining, % of DMSO control (lower = more inhibition) in [9] was determined as 102%. In addition, the parasite growth, % of control (lower = inhibition) in experiment [10] worked out at 107%.
For `CCN1CCCC1CNC(=O)c1cc(S(=O)(=O)CC)c(N)cc1OC` (stereo not given), the Potency entry in experiment [1], in [11], in experiment [4], in [5] and in experiment [6] was “inactive” throughout. For the same compound, the compound was classed as inactive in experiment [2] and in experiment [3]. The max response in experiment [7] is -5.68% (inactive) and 24.9% (inactive). The parasite growth, % of DMSO control in [8] worked out at 93.7%. Also, in experiment [9], the parasite growth remaining, % of DMSO control (lower = more inhibition) amounted to 99.9%. The parasite growth, % of control (lower = inhibition) in experiment [10] worked out at 50.9%.
For `O=c1c(-c2ccc(O)cc2)coc2cc(O)cc(O)c12`, the result in experiment [12] and in [2] was inactive. Moreover, the Potency in [11] was 8.2 µM (active). Moreover, the max response was 0.177% (inactive) and -1.16% (inactive) in experiment [18]; 20.7% (inactive) and 7.37% (inactive) in experiment [7]; -13% (inactive) and -14.1% (inactive) in experiment [19]. For the same compound, the Potency result in experiment [4], in [5], in [6] and in experiment [20] was “inactive” each time. The compound further showed a parasite growth, % of DMSO control in experiment [8] of 72.2%. For the same compound, the parasite growth remaining, % of DMSO control (lower = more inhibition) in [9] amounted to 88.4%. In addition, the parasite growth, % of control (lower = inhibition) in experiment [10] came out at 57.2%.
